{"source": "PubChem BioAssay (NCATS)", "note": "Results filed as inconclusive are left out. Where a call stands in place of a potency, no number is given. The source made the active and inactive calls. Calls follow the shape of the dose curve; as a rule, active = well fitted cell-killing curve with a large enough effect; inconclusive = small, poorly fitted or top-dose-only effect; inactive = flat fitted curve, though single readings scatter. Potency is read from the fitted curve at half-maximal effect.", "data": [{"assay": "qHTS assay to identify small molecule inhibitors of chordoma cells - UCH-2 (AID 1259356)", "settings": "UCH-2 chordoma viability, CellTiter-Glo ATP luminescence, 48 h; series mostly up to 46.1 µM", "values": [{"smiles": "CSc1nc2cc(Oc3cccc(Cl)c3Cl)c(Cl)cc2[nH]1", "Potency": "inactive"}, {"smiles": "C[C@H]1O[C@@H](O[C@H]2[C@@H](O)C[C@H](O[C@H]3[C@@H](O)C[C@H](O[C@H]4CC[C@@]5(C)[C@H](CC[C@@H]6[C@@H]5C[C@@H](O)[C@]5(C)[C@@H](C7=CC(=O)OC7)CC[C@]65O)C4)O[C@@H]3C)O[C@@H]2C)C[C@H](O)[C@@H]1O", "Potency": "116 nM (active)"}, {"smiles": "O=C(CCCN1CCC(C(=O)c2ccc(F)cc2)CC1)c1ccc(F)cc1", "Potency": "inactive"}, {"smiles": "NC(N)=O", "Potency": "inactive"}, {"smiles": "C=C1CC[C@H](O)CC1=C/C=C1\\CCC[C@]2(C)[C@@H]([C@H](C)CCCC(C)(C)O)CC[C@@H]12", "Potency": "inactive"}, {"smiles": "CCN(CC)CCC(=O)N1c2ccccc2Sc2ccc(C(F)(F)F)cc21", "Potency": "inactive"}, {"smiles": "CCN(CC)CCOCCOC(=O)C(CC)(CC)c1ccccc1", "Potency": "inactive"}, {"smiles": "Cc1c(N)nc([C@H](CC(N)=O)NC[C@H](N)C(N)=O)nc1C(=O)N[C@H](C(=O)N[C@H](C)[C@@H](O)[C@H](C)C(=O)N[C@H](C(=O)NCCc1nc(-c2nc(C(=O)NCCCCN=C(N)N)cs2)cs1)[C@@H](C)O)[C@@H](O[C@@H]1O[C@@H](CO)[C@@H](O)[C@H](O)[C@@H]1O[C@H]1O[C@H](CO)[C@@H](O)[C@H](OC(N)=O)[C@@H]1O)c1cnc[nH]1", "Potency": "inactive"}, {"smiles": "C=Cc1c(C)c2cc3nc(cc4[nH]c(cc5nc(cc1[nH]2)C(C)=C5CCC(=O)OC)c(CCC(=O)O)c4C)[C@@]1(C)C3=CC=C(C(=O)OC)[C@H]1C(=O)OC", "Potency": "inactive"}, {"smiles": "C=C1[C@H](CO)[C@@H](O)C[C@@H]1n1cnc2c(=O)[nH]c(N)nc21", "Potency": "inactive"}]}]}
